Assay outcomes as filed in PubChem.
Only some compounds are listed: those with a hit (about 12% of all), similar ones and a draw of the others.
BAZ2B inh: blocks human BAZ2B | Q9UIF8 | AlphaScreen BAZ2B-H3K14Ac peptide displacement | Potency, µM (series often up to 114 µM), without a hit: top-dose activity change, negative = inhibition, actives largely listed as inhibitors | actives 4.4% (n = 360,000); further: potency means the concentration at half of the fitted maximal effect; on the % scale 0 is the no-effect control and ±100 the full control effect; nearly all actives have a fitted effect of over 60% in size
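Multi-concentration screen (max 110 uM) measuring displacement of acetylated histone H3 peptide from BAZ2B by AlphaScreen, using 50 nM protein, 50 nM peptide and 10 ug/mL streptavidin donor plus Ni-chelate acceptor beads.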
HP1b binding inh: inhibitors of HP1-beta chromodomain binding to methylated histone tails | P83916 | AlphaScreen HP1-beta / biotin-H3K9me3 peptide binding | Potency, µM (titrated, usually from 114 µM), for the others: at the top dose activity change, negative = inhibition, actives largely listed as inhibitors | actives 0.56% (n = 390,000); further: potency means the concentration at half of the fitted maximal effect; nearly all actives have a fitted effect of over 70% in size
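AlphaScreen: HP1-beta (50 nM) preformed 30 min with biotin-H3(1-18)K9me3 peptide (50 nM) in PBS pH 7.4, 0.01% Tween-20. Compound added for 30 min at RT, then streptavidin donor/nickel chelate acceptor beads (10 ug/mL) for 30 min.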
G9a inh: blocks human histone lysine methyltransferase G9a; G9a H3K9 monomethylation, AlphaScreen, 2 h; Potency, µM (highest dose often 102 µM), for inactives: top-dose activity, negative = inhibition, actives largely listed as inhibitors; actives 8.8% (n = 350,000); AID 504332; further: potency means the concentration at half of the fitted maximal effect; on the % scale 0 is the no-effect control and ±100 the full control effect; nearly all actives have a fitted effect of over 75% in size
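Readings reflect AlphaScreen signal from monomethyl-H3K9 antibody detection. HMT at 20 nM; substrate b-H3K9 500 nM; cofactor SAM 20 uM; 2 h RT reaction; compounds tested as titrations in qHTS with 15 min preincubation.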
PLK1 PBD inh: PLK1 (human) polo-box domain binding inhibition | actives 2.8% (n = 360,000) | Potency, µM, for the others: max response, negative = inhibition, actives largely listed as inhibitors | AID 720504 | Plk1 PBD binding of FITC phosphopeptide, fluorescence polarization | P53350; further: potency means the concentration at half of the fitted maximal effect; series mostly up to about 57 µM; on the % scale 0 is the no-effect control and ±100 the full control effect; nearly all actives have a fitted effect of over 65% in size
PI5P4K alpha inh: inhibitors of human PI5P4K alpha; PI5P4Kalpha enzyme, ADP-Glo luminescence, 60 min; hits give low values; actives 1.2% (n = 330,000); P48426; max response, %; active means max response of -50% or lower; inconclusive means between -30% and -50%; inactive means -30% or higher; further: value at the top dose of about 77 µM; on the % scale 0 is the no-effect control and ±100 the full control effect
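Quantitative HTS of the MLSMR library against PI5P4Kalpha with substrate. ATP added last at 5 microM final; room temperature, 60 minutes. Remaining ATP depleted, ADP converted and read as luminescence.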
JMJD2A Tudor: JMJD2A Tudor domain (human) inhibition; Potency, µM (highest dose often 114 µM), inactives show at the highest dose activity change, negative = inhibition, actives largely listed as inhibitors; actives 4.4% (n = 390,000); AID 504339; AlphaScreen JMJD2A-Tudor / H3K4me3 peptide binding; further: potency means the concentration at half of the fitted maximal effect; on the % scale 0 is the no-effect control and ±100 the full control effect; nearly all actives have a fitted effect of over 50% in size
* = called active by the depositor; ? = inconclusive; · = not tested or not shown; [ ] = remark or other dose. Unless noted, the call rests on the fitted dose curve; in most records, active means well fitted curve in the direction sought with a large enough effect; inconclusive means small, poorly fitted or top-dose-only effect, or another doubt; inactive means no such curve, though single readings can be large; an effect the other way counts as inactive or inconclusive.

SMILES	BAZ2B inh	HP1b binding inh	G9a inh	PLK1 PBD inh	PI5P4K alpha inh	JMJD2A Tudor
Cc1ccc(/C=c2\sc3nc(-c4ccco4)nn3c2=O)o1	50µM*	22µM*	18µM*	9.5µM*	-69*	-16%[11.4 µM]
CCN1CCN(C2=C(NS(=O)(=O)c3ccccc3)C(=O)c3ccccc3C2=O)CC1	?	-13%[57 µM]	0%[0.0925 µM]	-13%	-2	-33%
N#CC1=C(N)OC2=C(C(=O)CC(c3ccco3)C2)C1c1ccc(OCc2c(F)cccc2Cl)cc1 (stereo not drawn)	71µM*	-15%	-8%[0.501 µM]	-6%	-17	?
Cc1cc(N2CCN(C)CC2)ccc1NC(=O)c1cccc(S(=O)(=O)N2CCc3ccccc3C2)c1	?	?	28µM*	-3%	-10	-35%
CCCNC(=O)CC(NS(=O)(=O)c1ccc(NC(C)=O)cc1)C(C)C (stereo not drawn)	0%	44%	-23%	-8%	-2	3%
O=C(CCn1cnnn1)Nc1ccc(Cl)cc1Cl	?	10%	33%[12.7 µM]	3.8µM*	-5	-21%
CCCCOc1ccc(C2NC(=O)NC(C)=C2C(C)=O)cc1OCC (stereo not drawn)	-14%	23%	2%	-11%	-8	-31%
CCOc1ccc(CCNC(=O)c2cc3cccc4c3n2CCS4)cc1	-1%	23%	-2%[59 µM]	·	·	9%
CN1/C(=C\C(=O)COC(=O)c2ccc([N+](=O)[O-])o2)C(C)(C)c2ccccc21	?	18%	20µM*	-8%	-2	-29%
CCCCCn1c(CN2CCN(c3cccc(Cl)c3)CC2)nc2c1c(=O)n(C)c(=O)n2C	?	-8%	45µM*	-3%	·	-35%
Cc1cc(/C=N/NC(=O)c2ccc(O)cc2)c(C)n1C1CC1	?	-23%	-13%	19µM*	-26	-25%[11.4 µM]
O=C(CCN1CCOCC1)c1ccc(Br)cc1	-14%	-8%	·	12µM*	-10	-11%
Cc1ccc(NC(=S)N2CCN(C(=O)c3ccccc3)CC2)c(C)c1	·	14%	17%	27µM*	-13	-33%
CN(CCO)c1cc(Sc2nc3ccccc3s2)c2nonc2c1[N+](=O)[O-]	-30%[57.1 µM]	?	?	1.9µM*	·	22µM*
O=C(CCNC(=O)c1ccc([N+](=O)[O-])cc1)Nc1cccc(S(=O)(=O)N2CCCCCC2)c1	56µM*	4%	-8%[2.33 µM]	-9%	3	-29%
CCCNc1ncccc1C(N)=O	7%	11%	-8%	-7%	0	-2%
CNC(=O)C1CCC(Cn2c(=O)c3sccc3n(CC(=O)Nc3ccc(C)c(C)c3)c2=O)CC1 (stereo not drawn)	-5%	28%	21%[59 µM]	·	·	-12%
COC(=O)[C@@]12C[C@@H](CC(=O)NCC34CC5CC(CC(C5)C3)C4)C(=O)N(Cc3ccccc3)C1=CCC(C)(C)C2	·	·	·	-1%	-2	·
CC(=O)Nc1ccc(S(=O)(=O)NC(CSc2ccc(C(=O)O)cc2[N+](=O)[O-])C(=O)O)cc1 (stereo not drawn)	?	55%	50µM*	-17%	-5	-3%
CN1C(=O)NC(c2ccccc2)C2=C1CN(c1cccc(C(F)(F)F)c1)C2=O (stereo not drawn)	-3%	33%	50µM*	?	5	-20%[57.1 µM]
O=C(c1ccncc1)N1CCC2(CCCN(c3ncccn3)C2)CC1	·	·	8%[12.7 µM]	·	·	·
CC1CCCN(CCCN2C(=O)C3C(C(=O)Nc4ccc(Cl)cc4)C4C=CC3(O4)C2C(=O)NC2CCCCC2)C1 (stereo not drawn)	-3%	-24%	45µM*	-10%	0	-16%
Cc1ccccc1OCCC(=O)N1CCN(S(=O)(=O)c2ccc(Br)cc2)CC1	-16%	30%	?	5%	38	-8%
COc1ccccc1-c1cnc(C(O)c2cc(C)ccc2C)[nH]1 (stereo not drawn)	·	·	·	2%	-11	·
O=C(NCCc1ccc(Cl)cc1)c1cccnc1	?	28%	56µM*	-5%	·	-20%
CCOC(=O)Cn1c(=N)n(Cc2ccc(C(C)(C)C)cc2)c2ccccc21	-2%	16%	-3%[59 µM]	·	·	-6%
CN(CCc1ccccn1)C1CC(=O)N(c2ccc(Cl)cc2)C1=O (stereo not drawn)	-4%	48%	5µM*	-11%	5	-22%
Oc1c(Cl)cc(Cl)cc1/C=N/NC(=S)NC1CC2C=CC1C2 (stereo not drawn)	7.9µM*	30%	-3%	?	-61*	50µM*
CCOCCc1nn2c(=O)cc(COC(=O)c3cccc(C)c3)nc2s1	-2%	21%	-2%[59 µM]	·	·	-12%
